# Data reported in ChEMBL document CHEMBL3433997, “St. Jude Leishmania screening dataset” (2016).
# Target: Glucose transporter (Leishmania mexicana) (UniProt O61059)
# Test: ST_JUDE_LEISH: Cytotoxicity at 2uM final concentration against transgenic Leishmania Mexicana promastigotes LmGT2 that are glucose transport deficient and complemented with the L. Mexicana glucose transporter 2. Activity is measured by DNA content using SYBR green in vitro
# Assay type: functional
row,Compound,inhibition
1,O=C(/C=C/c1ccc(Cl)c(Cl)c1)NCCCCCCN1CCCN(C(=O)Nc2cc(F)cc(F)c2)CC1,-1.02%
2,O=C1C(c2ccccc2)=C(Nc2ccc(Cl)cc2)c2ccccc21,2.61%
3,Cc1ccc(NC(=O)c2cn(-c3ccccc3)nc2-c2ccc(F)cc2)cc1[N+](=O)[O-],1.86%
4,CCNC(=O)c1ccc(-n2nc(C)cc2-c2ccccc2)cc1,-0.67%
5,CSc1ccc(NC(=O)Nc2cc(C)nc3ccccc23)cc1,10.3%
6,Cn1cncc1C(=O)Nc1cccc(-c2cccc(-c3nc4ccccc4[nH]3)c2)c1,5.38%
7,Cc1ccc(O)cc1Nc1ccnc2ccc(C(C)(C)C)cc12,-2.07%
8,CO/C(=C\C=C\c1cc2cc(Cl)c(Cl)cc2[nH]1)C(=O)NC1CC2CCC(C1)N2C (stereo not given),-1.99%
9,O=C(/C=C/c1ccccc1Cl)NC1CCC(CN2CCC(c3c[nH]c4ccncc34)CC2)CC1 (stereo not given),1.34%
10,CN(c1ccccc1C(=O)Nc1ccccc1Oc1ccccc1)S(=O)(=O)c1ccccc1,5.08%
11,O=C(/C=C/c1ccc(Cl)c(Cl)c1)NCCCCCN1CC[C@H](NC(=O)/C=C/c2ccccc2)C1,-0.08%
12,COc1ccc(Nc2ncc3c(-c4cccc(NC(=O)Cc5cccnc5)c4)c[nH]c3n2)cc1OC,-1.58%
13,O=C(COc1ccc(F)cc1)NC1CCN(c2ccnc3cc(Cl)ccc23)C1 (stereo not given),6.88%
14,O=S(=O)(c1cccc(Cl)c1F)N(CCC(O)(C(F)(F)F)C(F)(F)F)Cc1cccc(O)c1,-0.05%
15,CC(=O)Nc1ccc(CNC2Cc3ccc(-c4ccc(Cl)c(Cl)c4)cc3C2)cc1 (stereo not given),-0.25%
16,COc1ccc(-c2nc(NCc3ccccc3)c3cc(OC)c(OC)cc3n2)cc1,4.38%
17,COc1ccc(-c2ccc(NC(=O)c3ccc(Cl)cc3)cc2)cc1CN1CCCN(C)CC1,5.6%
18,Cc1cccc2nc(-c3cccc(-c4cccc(CNCc5ccc(S(C)(=O)=O)cc5)c4)c3)[nH]c12,-0.24%
19,CCCCCCCN(Cc1ccc(OC(C)(C)C(=O)OCC)cc1)C(=O)Nc1ccc(Cl)cc1OCC,3.11%
20,NC1=NC(c2ccccc2)(c2ccccn2)C(=O)N1CCCc1ccccc1 (stereo not given),1.77%

row,Compound,inhibition
1,COc1cc(Nc2ccnc3cc(-c4ccncc4)ccc23)cc(OC)c1OC,9.21%
2,C=CCc1ccc(C2CCN(CCCCNC(=O)c3ccc(NC(=O)c4ccc(Cl)cc4)cc3)CC2)cc1,0.46%
3,Cc1cc(OCCCN2CCCC2)ccc1NC(=O)COc1ccc(Cl)cc1C(=O)c1cc(C#N)cc(C(F)(F)F)c1,10.3%
4,CC(C)c1ccc(CN2CCCCC(NC(=O)c3cc(-c4cccc(F)c4)cs3)C2)cc1 (stereo not given),0.54%
5,Cc1cc(N(C)CCCN(C)C)nc(Nc2ccc(Cl)cc2)n1,-0.32%
6,COc1cccc(OC)c1-c1ccccc1NC(=O)N1CCCc2cc(C)ccc21,2.07%
7,COc1ccc(CNCc2ccc(-c3ccc(-c4nc5cccc(C)c5[nH]4)cc3)cc2)cc1,10.3%
8,COc1ccc(NC(=O)Nc2nc(-c3ccc(Cl)c(C)c3)cs2)cc1N1CCN(C)CC1,2.63%
9,CN(C)CCN(C)Cc1ccc(-c2ccc3c(Nc4ccc(Oc5ccccn5)cc4)ccnc3c2)o1,-2.18%
10,FC(F)(F)c1ccc2[nH]c(-c3ccc(-c4cccc(CN5CCCCC5)c4)cc3)nc2c1,0.4%
11,Cc1cccc2nc(-c3cccc(-c4cccc(CN5CCN(c6ccc(C#N)cn6)CC5)c4)c3)[nH]c12,9.4%
12,Clc1cc(Nc2ccnc3ccc(Br)cc23)ccc1Oc1ccc(Cl)c2ccccc12,2.81%
13,COc1cccc(C2C(C(=O)Nc3ccccc3)=C(C)N=c3sc(=Cc4ccc(O)cc4)c(=O)n32)c1 (stereo not given),16.8%
14,Cc1cccc2nc(-c3ccc(-c4cccc(CNCCc5ccncc5)c4)s3)[nH]c12,2.73%
15,CCOC(=O)N1CCN(CCCNc2c3ccc(Cl)cc3nc3ccc(OC)cc23)CC1,1.42%
16,CC(C)c1ccc(OCC(O)CN(C)C(C)C(O)c2ccccc2)c(Br)c1 (stereo not given),10.4%
17,CC(CN(C)C)C(=O)Nc1cccc(-c2ccc(-c3nc4cc(C(F)(F)F)ccc4[nH]3)cc2)c1 (stereo not given),4.86%
18,CCCCC([C@@H](Cc1ccc2ccccc2c1)C(=O)N[C@H](C(=O)NC)C(C)(C)C)N(O)C=O (stereo not given in full),2.89%
19,CN1CCC(NC(=O)c2cccc(Nc3cc(Nc4cccc(Br)c4)ncn3)c2)CC1,2.65%
20,c1ccc(C23NC(=Nc4nc5ccccc5[nH]4)NC2(c2ccccc2)NC(=Nc2nc4ccccc4[nH]2)N3)cc1 (stereo not given),5.58%
